{"source": "PubChem BioAssay (NCATS)", "note": "Activity calls are given as the source filed them. Entries that show only a call come without a potency. Calls follow the shape of the dose curve; as a rule, active = well fitted inhibition curve with a large enough effect; inconclusive = small, poorly fitted or top-dose-only effect; inactive = no such curve, though single readings can be large or run the other way. Potency is read from the fitted curve at half-maximal effect."}
{"assay": "qHTS assay for measurement of the activity of small molecule inhibitors on Zika virus induced Caspase-3 activity in human astrocytoma cells (AID 1224859)", "conditions": "SNB-19 ZIKV-induced caspase-3/7, luminescence, 6 h; series mostly up to 45.7 µM", "text": "National Center for Advancing Translational Sciences [NCATS]\nJohns Hopkins University School of Medicine\nIncrease in the Caspase-3 activity indicates an activation of apoptosis cell death pathway caused by Zika virus infection in certain types of neuronal cells including human neural progenitor cells (hNPCs), astrocytes, and astrocytoma cell line (SNB-19). This cell-based caspase-3 activity assay measures the increased caspase-3 activity in the astrocytoma cell line (SNB-19) after a 6-hour Zika virus infection with a luminescence readout. A decrease in the luminescence signal in this assay by small molecule treatment indicates an inhibitory effect of that small molecule on the Zika virus induced caspase-3 activity that may correlate with its effect on reduction of Zika virus caused cell death.\nThe medium for SNB-19 cells is composed of RPMI 1640 (ATCC, Cat.# 30-2001), 10% fetal bovine serum (FBS) (GE healthcare Life Sciences, Cat.# SH30071.03), and 1% Pen/Strep (Gibco, Cat.# 15140-122). A Caspase-Glo 3/7 assay kit (catalog number G8092; Promega, Madison, WI) was used to detect caspase-3 activity induced by Zika virus infection in human cells. The reagent mixture was reconstituted as described in the protocol from the manufacturer. Polystyrene tissue culture treated and PDL coated white plates were obtained from Greiner Bio-One (Monroe, NC). Cells were seeded in 384- or 1536-well assay plates and cultured at 37 C with 5% CO2 for 16 to 20 hours. The typical cell seeding density in the 1536-well plate assay is 250 cells/well in 3ul medium for SNB-19 cells in tissue culture treated plates. Compounds were added to cells and incubated for one hour before addition of ZIKV solution to cells (2 FFU/cell). After incubation at 37 C with 5% CO2 for 6 hours, the reagent mixture of Caspase-Glo 3/7 assay kit was added to each well, followed by incubation at room temperature for 30 minutes. The luminescence intensity of the assay plates was measured using a ViewLux plate reader (PerkinElmer). Data were normalized by using the cell-containing wells without ZIKV as a negative control (0% induction of caspase 3/7 activity) and wells containing ZIKV infected cells (Caspase-3 activity induced) as a positive control (100% induction of caspase 3 activity). The percentage inhibitions of the increased Caspase-3 activity by small molecule inhibitors were then calculated."}
{"compound": "COc1cc(O)c2c(c1)C(=O)c1cc(C)cc(O)c1C2=O", "Potency": "inactive"}
{"compound": "CO[C@H]1C[C@@H]2CC[C@@H](C)[C@@](O)(O2)C(=O)C(=O)N2CCCC[C@@H]2C(=O)O[C@H]([C@H](C)C[C@@H]2CC[C@H](OCCO)[C@H](OC)C2)CC(=O)[C@H](C)C=C(C)[C@@H](O)[C@@H](OC)C(=O)[C@H](C)C[C@H](C)C=CC=CC=C1C", "Potency": "inactive"}
{"compound": "Cc1c(NC(=O)c2ccc(C(C)(C)C)cc2)cccc1-c1cn(C)c(=O)c(Nc2ccc(C(=O)N3CCOCC3)cc2)n1", "Potency": "11.8 µM (active)"}
{"compound": "O=c1cc(-c2ccc(O)cc2)oc2cc(O)cc(O)c12", "Potency": "inactive"}
{"compound": "O=C1NCC2(CCN(CCc3ccccc3)CC2)O1", "Potency": "inactive"}
{"compound": "Clc1cc(Cl)cc(CNc2ncncc2-c2ccc3c(c2)OCO3)c1", "Potency": "inactive"}
{"compound": "CC(C)(Cc1ccc2ccccc2c1)NC[C@@H](O)COc1cccc(Cl)c1C#N", "Potency": "inactive"}
{"compound": "c1ccc2c(-c3cnn4cc(-c5ccc(N6CCNCC6)cc5)cnc34)ccnc2c1", "Potency": "inactive"}
{"compound": "CCOC(CN1C(=O)[C@](CC(=O)Nc2ccc(C)cc2)(NC(=O)Nc2ccc(C)cc2)c2ccccc21)OCC", "Potency": "inactive"}
{"compound": "Cn1cc(C=C2C(=O)Nc3cccnc32)c2ccccc21", "Potency": "inactive"}
{"compound": "O=C(OCC#CCSc1nnc(-c2cccc3ccccc23)o1)c1cc2ccccc2s1", "Potency": "inactive"}
{"compound": "COc1cccc2c1CCCC2CCCN1CCN(C2CCCCC2)CC1", "note": "(stereo not given)", "Potency": "inactive"}
{"compound": "CN(C)Cc1ccc(-c2nc3cccc4c3n2CCNC4=O)cc1", "Potency": "inactive"}
{"compound": "C[C@@H]1CCN(C(=O)CC#N)C[C@H]1N(C)c1ncnc2[nH]ccc12", "Potency": "inactive"}
{"compound": "CC(=O)N[C@@H](CS)C(=O)O", "Potency": "inactive"}
{"compound": "CO[C@H]1C(=O)[C@]2(C)[C@@H](OC)C[C@H]3OC[C@@]3(OC(C)=O)[C@H]2[C@H](OC(=O)c2ccccc2)[C@]2(O)C[C@H](OC(=O)[C@H](O)[C@@H](NC(=O)OC(C)(C)C)c3ccccc3)C(C)=C1C2(C)C", "Potency": "inactive"}
{"compound": "Cc1ccc(Nc2cc(-c3cccc(N4C(=O)c5ccccc5C4=O)c3)ncn2)cc1NS(C)(=O)=O", "Potency": "inactive"}
{"compound": "CO[C@@H](C(=O)N1Cc2[nH]nc(NC(=O)c3ccc(N4CCN(C)CC4)cc3)c2C1)c1ccccc1", "Potency": "inactive"}
{"compound": "Cc1nnc(C(C)C)n1C1C[C@H]2CC[C@@H](C1)N2CC[C@H](NC(=O)C1CCC(F)(F)CC1)c1ccccc1", "note": "(stereo not given in full)", "Potency": "inactive"}
{"compound": "Cn1c(N2CCCCS2(=O)=O)nc(C(=O)NCc2ccc(F)cc2)c(O)c1=O", "Potency": "inactive"}
{"compound": "O=c1cc(-c2ccccc2)oc2cc(O)c(O)c(O)c12", "Potency": "inactive"}
{"compound": "NC(=O)c1ccc2nc(-c3ccc(Oc4ccc(Cl)cc4)cc3)[nH]c2c1", "Potency": "inactive"}
{"compound": "Cc1ccc(F)c(NC(=O)Nc2ccc(-c3cccc4[nH]nc(N)c34)cc2)c1", "Potency": "inactive"}
{"compound": "COc1ccc(C2Sc3ccccc3N(CCN(C)C)C(=O)C2OC(C)=O)cc1", "note": "(stereo not given)", "Potency": "inactive"}
{"compound": "COc1ccc(-c2oc3c(CC=C(C)C)c(OC4O[C@H](CO)[C@@H](O)[C@H](O)[C@@H]4O)cc(O)c3c(=O)c2OC2O[C@@H](C)[C@H](O)[C@@H](O)[C@@H]2O)cc1", "note": "(stereo not given in full)", "Potency": "inactive"}
{"compound": "CCN(CC)C(=O)c1ccc(O)c(OC)c1", "Potency": "inactive"}
{"compound": "CC(=O)CCCCn1c(=O)c2c(ncn2C)n(C)c1=O", "Potency": "inactive"}
{"compound": "C=C1C(=O)[C@@]23C(CC[C@@H]1[C@H]2O)[C@@]12CO[C@]3(O)[C@@H](O)[C@@H]1C(C)(C)CC[C@@H]2O", "note": "(stereo not given in full)", "Potency": "inactive"}
{"compound": "NC(=O)c1cccc(-c2cc(Nc3ccc(OC(F)(F)F)cc3)ncn2)c1", "Potency": "inactive"}
{"compound": "Nc1ncnc2c1ncn2[C@@H]1O[C@H](CO)C[C@@H]1O", "Potency": "inactive"}
{"compound": "O=c1cc(CN2CCOCC2)occ1OCCCCCSc1ccnc2cc(C(F)(F)F)ccc12", "Potency": "inactive"}
{"compound": "COc1ccc2c(Oc3ccc(NC(=O)c4c(C)n(CC(C)(C)O)n(-c5ccccc5)c4=O)nc3)ccnc2c1", "Potency": "inactive"}
{"compound": "O=C(NC1CCOCC1)c1ccc(-c2cc(-c3cn[nH]c3-c3ccccn3)ccn2)cc1", "Potency": "inactive"}
{"compound": "COc1ccc(-c2coc3cc(O)cc(O)c3c2=O)cc1", "Potency": "inactive"}
{"compound": "O=C1NC(=O)C(=Cc2cccc(C(F)(F)F)c2)S1", "Potency": "inactive"}
{"compound": "NS(=O)(=O)c1cccc2c1C(=O)c1cccc(O)c1C2=O", "Potency": "inactive"}
{"compound": "COc1cc(Nc2ncc(F)c(Nc3ccc4c(n3)NC(=O)C(C)(C)O4)n2)cc(OC)c1OC", "Potency": "inactive"}
{"compound": "COc1ccc(Cc2ccc(NC(N)=O)cc2)cc1-c1cccc(Cl)c1", "Potency": "inactive"}
{"compound": "COc1cc2ncnc(-n3nc(-c4ccccn4)nc3N)c2cc1OC", "Potency": "inactive"}
{"compound": "CCn1c(C(=O)N(C2CC2)C2CC2)cc2c3c(ncn3C)c(Nc3cc(C)n(C)n3)nc21", "Potency": "inactive"}
